Measured values taken from PubChem BioAssay (Tox21).
Results filed as inconclusive are left out. Active and inactive are the calls of the source. Unless noted, calls come from the whole dose curve; as a rule, active = well fitted curve in the direction sought with a large enough effect in the repeat runs; inconclusive = weak or mixed curves; inactive = no such curve, though single readings can be large; an effect the other way counts as inactive or inconclusive.

How the values were obtained:
[1] = molecular target: Acetylcholinesterase (Homo sapiens) (UniProt P22303); experiment: Acetylcholinesterase (AChE) small molecule antagonists: enzyme-based qHTS assay (AID 1347397; calls by dose curve; note: nearly all actives have a fitted effect of over 55% in size); conditions: Potency: AChE enzyme activity inhibition; outcome: AChE enzyme activity inhibition
Procedure, shortened: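 Recombinant human AChE, dispensed at 50 mU/mL, was preincubated with Tox21 10K compounds or DMSO vehicle for 30 min at room temperature. DTNB plus acetylthiocholine was then added, and thiocholine was measured colorimetrically after a further 10 min.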

[2] = molecular target: Acetylcholinesterase (Homo sapiens) (UniProt P22303); experiment: Acetylcholinesterase (AChE) small molecule antagonists: fluorescence cell-based qHTS assay (AID 1347398; calls by dose curve; note: nearly all actives have a fitted effect of over 50% in size); conditions: Potency: AChE activity; outcome: AChE activity
Procedure, shortened: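 Human SH-SY5Y cells were plated overnight at 37 C, exposed to compound for 30 min at 37 C, 5% CO2, then given acetylthiocholine plus Thiolite Green for 40 min at room temperature; thiocholine fluorescence (Ex/Em 490/520 nm) reports endogenous AChE activity.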

[3] = molecular target: Acetylcholinesterase (Homo sapiens) (UniProt P22303); experiment: Acetylcholinesterase (AChE) small molecule antagonists: enzyme-based qHTS assay with human liver microsomes (AID 1347399; calls by dose curve; note: nearly all actives have a fitted effect of over 60% in size); conditions: Potency: qHTS inhibition; outcome: qHTS inhibition
Procedure, shortened: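 Recombinant human AChE (50 mU/mL in the enzyme mix) and human liver microsomes (0.25 mg/mL final) were preincubated with compound and NADPH (0.25 mg/mL final) for 30 min at 37 C. Acetylthiocholine/DTNB was then added; thiocholine was read colorimetrically after 10 min at room temperature.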

[4] = qHTS assay for small molecules that induce genotoxicity in human embryonic kidney cells expressing luciferase-tagged ATAD5 (AID 651632); note: nearly all actives have a fitted effect of over 15% in size
Procedure, shortened: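 Luminescent reporter readout, HEK293T ATAD5-luc line: 16 hr drug exposure (37C, 5% CO2) followed by Amplite, 30 min RT.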

[5] = qHTS assay for small molecule agonists of the p53 signaling pathway - cell viability (AID 651633; calls by dose curve;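 note: p53RE-bla HCT reporter cells with a stable beta-lactamase p53 reporter; series mostly up to about 83 µM; nearly all actives have a fitted effect of over 30% in size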)
Procedure, shortened: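 p53RE-bla cells, seeded at 4,000 per well and rested 5 h at 37 C/5% CO2, received compounds in DMSO for 16 h at 37 C. CellTiter-Glo was then added, and luminescence was read after 30 min at room temperature to gauge cytotoxicity.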

[6] = qHTS assay for small molecules that induce genotoxicity in human embryonic kidney cells expressing luciferase-tagged ATAD5 - cell viability (AID 651634; calls by dose curve; note: nearly all actives have a fitted effect of over 25% in size)
Procedure, shortened: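 Viability read: CellTiter-Fluor fluorescence, 30 min at 37C. Cells: HEK293T, luciferase-tagged ATAD5. Exposure: 15.5 hr, 37C, 5% CO2, compound or DMSO vehicle.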

[7] = qHTS assay for small molecule disruptors of the mitochondrial membrane potential - cell viability (AID 720634; calls by dose curve;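 note: human HepG2 liver cancer cells; series mostly up to about 83 µM; nearly all actives have a fitted effect of over 20% in size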)
Procedure, shortened: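 HepG2, 1 hr compound, 37 C. ATP luminescence via CellTiter-Glo, 30 min RT, same well as m-MPI.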

[8] = qHTS assay for small molecule disruptors of the mitochondrial membrane potential (AID 720635)
Procedure, shortened: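 HepG2 cells (2,000/well) attached overnight at 37C, then took compound for 1 hr at 37C, 5% CO2. Mito-MPS dye was added for 30 min; fluorescence was read at 490/535 nm (monomers) and 540/590 nm (aggregates).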

[9] = qHTS assay to test for compound auto fluorescence at 590 nm (red) in HepG2 cells (AID 720674)
Procedure, shortened: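 Rose Bengal sodium served as the red fluorophore standard. HepG2 monolayers (overnight attachment, MEM with 10% FBS) were exposed to test compounds for 1 hr at 37 C and read at Ex 540/Em 590 nm.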

[10] = qHTS assay to test for compound auto fluorescence at 535 nm (green) in HepG2 cells (AID 720675)
[11] = qHTS assay to test for compound auto fluorescence at 460 nm (blue) in HEK293 cells (AID 720678)
Procedure, shortened: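 HEK293, 2,000 cells/well, 10% dialyzed FBS; attach 4-5 hr 37C; pin compound or DMSO; o/n 37C/5% CO2; fluorescence 405/460 nm; triamterene-equivalent units.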

[12] = qHTS assay to test for compound auto fluorescence at 590 nm (red) in HEK293 cells (AID 720679)
Procedure, shortened: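 Intensity at 540nm excitation and 590nm emission is reported as Rose Bengal sodium-equivalent autofluorescence. Measurements followed overnight exposure (37C, 5% CO2) of HEK293 cells, 2,000 per well, to 23 nL compound.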

[13] = qHTS assay to test for compound auto fluorescence at 535 nm (green) in HEK293 cells (AID 720680)
[14] = qHTS assay to test for compound auto fluorescence at 460 nm (blue) in HEK293 cell free culture (AID 720681)
Procedure, shortened: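 Test compounds were pinned into cell-free culture medium (DMEM with 10% FBS) and fluorescence was read directly at Ex/Em 405/460 nm. Signals were expressed as fluorescence equivalents of triamterene, with DMSO vehicle as control.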

[15] = qHTS assay to test for compound auto fluorescence at 535 nm (green) in HEK293 cell free culture (AID 720682)
Procedure, shortened: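 No cells present: wells hold DMEM supplemented with 10% FBS, into which compound or vehicle is pinned. Green emission is then recorded (485 nm excitation, 535 nm emission) and scaled to fluorescein.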

[16] = qHTS assay to test for compound auto fluorescence at 590 nm (red) in HEK293 cell free culture (AID 720683)
Procedure, shortened: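 Tox21 10K library compounds were pinned into cell-free DMEM with 10% FBS and fluorescence was read at excitation 540 nm. Activity is expressed as Rose Bengal sodium equivalency.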

[17] = qHTS assay to test for compound auto fluorescence at 460 nm (blue) in HepG2 cell free culture (AID 720685)
Procedure, shortened: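 Compound (23 nL) or DMSO pinned into cell-free MEM with 10% FBS; blue fluorescence read at 405/460 nm excitation/emission, expressed as auto-fluorescence equivalency to triamterene.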

[18] = qHTS assay to test for compound auto fluorescence at 535 nm (green) in HepG2 cell free culture (AID 720686)
[19] = qHTS assay to test for compound auto fluorescence at 460 nm (blue) in HepG2 cells (AID 720687)
Procedure, shortened: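 Cells (2,000/well in MEM with 10% FBS) attached overnight at 37 C, then were exposed to compound or DMSO for 1 hr at 37 C, 5% CO2. Fluorescence read at Ex/Em 405/460 nm, expressed as triamterene-equivalent signal.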

[20] = qHTS assay to identify small molecule antagonists of the glucocorticoid receptor (GR) signaling pathway - cell viability counter screen (AID 720693); note: nearly all actives have a fitted effect of over 55% in size
[21] = qHTS assay for identifying genotoxic compounds that show differential cytotoxicity against isogenic chicken DT40 cell lines with known DNA damage response pathways - wild type cell line (AID 743012); note: nearly all actives have a fitted effect of over 60% in size
Procedure, shortened: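 First, wild type DT40 cells were plated at 300 per well and equilibrated about 0.5 h at 37 C/5% CO2. Next, compounds in DMSO were added and exposure lasted 40 h. Finally, CellTiter-Glo was added for 30 min at room temperature and luminescence recorded.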

[22] = qHTS assay for identifying genotoxic compounds that show differential cytotoxicity against isogenic chicken DT40 cell lines with known DNA damage response pathways - Rad54/Ku70 mutant cell line (AID 743015); note: nearly all actives have a fitted effect of over 60% in size
[23] = molecular target: Androgen receptor (Homo sapiens) (UniProt P10275); experiment: qHTS assay to identify small molecule agonists of the androgen receptor (AR) signaling pathway (AID 743036; active = well fitted activation curve with a large enough effect in the signal ratio in the repeat runs, with a control signal flat, not every such curve was filed as active; the % refers to the signal ratio)
Procedure, shortened: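 Quantitative HTS of the Tox21 10K library in HEK293 cells bearing a stably integrated UAS-controlled beta-lactamase reporter. Compound exposure lasted 16 h at 37C. Reporter activity was detected by FRET substrate fluorescence after 2 h at room temperature.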

[24] = qHTS assay to identify small molecule antagonists of the androgen receptor (AR) signaling pathway using the MDA cell line - cell viability counter screen (AID 743041; note: nearly all actives have a fitted effect of over 45% in size)
Procedure, shortened: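 MDA-kb2 AR-luc human breast carcinoma cells (MMTV-luciferase, AR/GR responsive) were treated with compounds plus R1881 agonist for 16 h at 37 °C. Viability was read as CellTiter-Fluor fluorescence in the same wells as the reporter assay.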

[25] = molecular target: Androgen receptor (Homo sapiens) (UniProt P10275); experiment: qHTS assay to identify small molecule antagonists of the androgen receptor (AR) signaling pathway using the MDA cell line (AID 743042; note: nearly all actives have a fitted effect of over 55% in size)
Procedure, shortened: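 MDA-kb2 cells (human breast carcinoma, stably carrying an MMTV-luciferase reporter responsive to AR and GR) were plated at 3,000 cells/well and preincubated 5 hr at 37C, then given compound plus R1881 agonist for 16 h. ONE-Glo luminescence was read.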

[26] = molecular target: Estrogen receptor (Homo sapiens) (UniProt P03372); experiment: qHTS assay to identify small molecule antagonists of the estrogen receptor alpha (ER-alpha) signaling pathway (AID 743069; active = well fitted curve in the direction sought with a large enough effect in the signal ratio in the repeat runs, not every such curve was filed as active; the % refers to the signal ratio)
Procedure, shortened: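 HEK293 cells stably carrying an ER-alpha-UAS-bla beta-lactamase reporter were pre-cultured overnight in 2% charcoal-stripped FBS medium. Test compounds in DMSO were added together with 17beta-estradiol for 18 hr at 37C. Read-out was fluorescence after 2 hr with LiveBLAzer B/G FRET substrate at room temperature.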

[27] = qHTS assay to identify small molecule antagonists of the estrogen receptor alpha (ER-alpha) signaling pathway - cell viability counter screen (AID 743074; calls by dose curve; note: nearly all actives have a fitted effect of over 45% in size)
[28] = molecular target: Estrogen receptor (Homo sapiens) (UniProt P03372); experiment: qHTS assay to identify small molecule agonists of the estrogen receptor alpha (ER-alpha) signaling pathway (AID 743075; calls by dose curve)
[29] = qHTS assay to identify small molecule antagonists of the estrogen receptor alpha (ER-alpha) signaling pathway using the BG1 cell line (AID 743080; calls by dose curve;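 note: BG1 cells stimulated with 17beta-estradiol alongside compound; series mostly up to about 70 µM; nearly all actives have a fitted effect of over 25% in size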)
Procedure, shortened: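 BG1Luc4E2, endogenous ER-alpha, 4xERE-luc; 5 d charcoal-stripped FBS, phenol red free; 24 h plating; cpd + 17beta-estradiol 21.5 h, 37 C/5% CO2; CellTiter-Fluor viability 30 min, then ONE-Glo luciferase 30 min RT.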

[30] = qHTS assay to identify small molecule antagonists of the estrogen receptor alpha (ER-alpha) signaling pathway using the BG1 cell line - cell viability counter screen (AID 743081);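 note: compound given together with 17beta-estradiol as the ER stimulus; series mostly up to about 70 µM; nearly all actives have a fitted effect of over 45% in size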
Aromatase (Homo sapiens) = Aromatase (Homo sapiens) (UniProt P11511); experiment: qHTS assay to identify aromatase inhibitors (AID 743083); note: series mostly up to about 70 µM; nearly all actives have a fitted effect of over 55% in size
[31] = qHTS assay to identify aromatase inhibitors - cell viability counter screen (AID 743084)
[32] = molecular target: Aryl hydrocarbon receptor (Homo sapiens) (UniProt P35869); experiment: qHTS assay to identify small molecule that activate the aryl hydrocarbon receptor (AhR) signaling pathway (AID 743085);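 note: HG2L7.5c1 human HepG2 liver cells with stably integrated DRE-driven firefly reporter; series mostly up to about 70 µM; nearly all actives have a fitted effect of over 15% in size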
Procedure, shortened: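 Compounds were tested in HepG2 hepatocellular carcinoma cells harbouring a stably integrated luciferase gene under control of 20 DREs. Increased reporter signal after 24 h treatment at 37C was taken as AhR activation.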

[33] = qHTS assay to identify small molecule that activate the aryl hydrocarbon receptor (AhR) signaling pathway - cell viability counter screen (AID 743086);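 note: HepG2 liver cells carrying the AhR DRE luciferase reporter; series mostly up to about 70 µM; nearly all actives have a fitted effect of over 45% in size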
Procedure, shortened: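 HepG2-AhR-luc (HG2L7.5c1) cells, 4000/well, were preincubated 5 h at 37C, exposed to compound in qHTS format for 24 hr at 37C, then given CellTiter-Fluor for 30 min; viability was read as fluorescence in the reporter wells.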

[34] = molecular target: Peroxisome proliferator-activated receptor gamma (Homo sapiens) (UniProt P37231); experiment: qHTS assay to identify small molecule agonists of the peroxisome proliferator-activated receptor gamma (PPARg) signaling pathway (AID 743094; active = well fitted activation curve with a large enough effect in the signal ratio in the repeat runs, not every such curve was filed as active; the % refers to the signal ratio)
Procedure, shortened: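 Compounds dissolved in DMSO were added to PPARg UAS-bla HEK293H cells for 17 h at 37C, and reporter expression was quantified by fluorescence intensity after 1 h with LiveBLAzer B/G FRET substrate.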

Measured: Potency

Chain of Acetylcholinesterase (Homo sapiens) (P22303 whole entry, looked up): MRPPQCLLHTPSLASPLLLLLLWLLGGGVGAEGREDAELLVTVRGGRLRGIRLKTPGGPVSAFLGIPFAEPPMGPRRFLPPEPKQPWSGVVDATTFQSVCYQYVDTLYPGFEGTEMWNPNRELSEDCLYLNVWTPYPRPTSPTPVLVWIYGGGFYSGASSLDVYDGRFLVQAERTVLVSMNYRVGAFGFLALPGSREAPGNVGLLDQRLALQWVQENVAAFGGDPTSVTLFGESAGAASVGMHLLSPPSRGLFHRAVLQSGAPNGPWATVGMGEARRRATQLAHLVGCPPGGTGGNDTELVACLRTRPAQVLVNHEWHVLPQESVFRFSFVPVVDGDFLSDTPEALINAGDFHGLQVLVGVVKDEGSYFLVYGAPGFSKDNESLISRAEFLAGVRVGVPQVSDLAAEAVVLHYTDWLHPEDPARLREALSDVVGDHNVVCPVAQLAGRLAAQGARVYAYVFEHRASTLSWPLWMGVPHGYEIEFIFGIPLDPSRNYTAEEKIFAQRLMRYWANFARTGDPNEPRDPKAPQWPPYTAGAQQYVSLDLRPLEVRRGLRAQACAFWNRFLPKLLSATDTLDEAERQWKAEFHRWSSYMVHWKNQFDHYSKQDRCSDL
Chain of Androgen receptor (Homo sapiens) (P10275 whole entry, looked up): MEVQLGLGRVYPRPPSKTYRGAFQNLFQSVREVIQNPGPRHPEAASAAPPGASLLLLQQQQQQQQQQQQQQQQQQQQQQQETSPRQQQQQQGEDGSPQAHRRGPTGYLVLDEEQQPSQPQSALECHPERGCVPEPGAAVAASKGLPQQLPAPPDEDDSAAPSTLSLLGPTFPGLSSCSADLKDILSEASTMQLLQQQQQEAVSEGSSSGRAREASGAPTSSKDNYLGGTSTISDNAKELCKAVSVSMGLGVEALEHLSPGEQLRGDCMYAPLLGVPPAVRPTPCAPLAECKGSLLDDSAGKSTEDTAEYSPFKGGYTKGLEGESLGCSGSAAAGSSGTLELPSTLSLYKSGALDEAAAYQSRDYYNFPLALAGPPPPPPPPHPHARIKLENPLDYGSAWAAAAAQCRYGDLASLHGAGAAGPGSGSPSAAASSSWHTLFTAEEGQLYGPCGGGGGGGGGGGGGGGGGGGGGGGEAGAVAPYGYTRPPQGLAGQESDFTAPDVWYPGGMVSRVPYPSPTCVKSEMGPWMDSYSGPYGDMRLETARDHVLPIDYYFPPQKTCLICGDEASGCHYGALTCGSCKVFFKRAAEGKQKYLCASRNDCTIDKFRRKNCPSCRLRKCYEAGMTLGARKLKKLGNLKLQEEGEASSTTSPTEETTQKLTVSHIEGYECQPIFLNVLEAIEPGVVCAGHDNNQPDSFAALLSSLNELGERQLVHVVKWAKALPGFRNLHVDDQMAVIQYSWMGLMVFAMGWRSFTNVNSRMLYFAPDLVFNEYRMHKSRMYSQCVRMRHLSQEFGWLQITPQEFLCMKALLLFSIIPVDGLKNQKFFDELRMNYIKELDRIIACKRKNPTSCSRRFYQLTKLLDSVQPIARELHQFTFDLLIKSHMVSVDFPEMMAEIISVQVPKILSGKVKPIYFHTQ
Chain of Estrogen receptor (Homo sapiens) (P03372 whole entry, looked up): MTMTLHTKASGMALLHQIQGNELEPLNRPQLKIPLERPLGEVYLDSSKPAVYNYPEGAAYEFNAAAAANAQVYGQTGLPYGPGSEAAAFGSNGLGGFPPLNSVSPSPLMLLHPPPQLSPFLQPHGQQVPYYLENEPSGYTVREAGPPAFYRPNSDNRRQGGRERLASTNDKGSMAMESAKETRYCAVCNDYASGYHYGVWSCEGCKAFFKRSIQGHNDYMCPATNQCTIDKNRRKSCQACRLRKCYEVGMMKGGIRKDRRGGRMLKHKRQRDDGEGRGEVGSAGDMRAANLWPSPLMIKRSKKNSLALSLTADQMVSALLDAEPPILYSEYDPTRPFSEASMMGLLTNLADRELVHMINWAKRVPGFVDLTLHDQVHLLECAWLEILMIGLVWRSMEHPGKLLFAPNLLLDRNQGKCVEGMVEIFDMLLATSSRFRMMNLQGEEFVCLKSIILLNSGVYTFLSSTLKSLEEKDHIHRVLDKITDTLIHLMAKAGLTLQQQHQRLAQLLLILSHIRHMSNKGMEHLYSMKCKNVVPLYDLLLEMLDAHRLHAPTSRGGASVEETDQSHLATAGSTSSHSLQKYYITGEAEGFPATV
Chain of Aromatase (Homo sapiens) (P11511 whole entry, looked up): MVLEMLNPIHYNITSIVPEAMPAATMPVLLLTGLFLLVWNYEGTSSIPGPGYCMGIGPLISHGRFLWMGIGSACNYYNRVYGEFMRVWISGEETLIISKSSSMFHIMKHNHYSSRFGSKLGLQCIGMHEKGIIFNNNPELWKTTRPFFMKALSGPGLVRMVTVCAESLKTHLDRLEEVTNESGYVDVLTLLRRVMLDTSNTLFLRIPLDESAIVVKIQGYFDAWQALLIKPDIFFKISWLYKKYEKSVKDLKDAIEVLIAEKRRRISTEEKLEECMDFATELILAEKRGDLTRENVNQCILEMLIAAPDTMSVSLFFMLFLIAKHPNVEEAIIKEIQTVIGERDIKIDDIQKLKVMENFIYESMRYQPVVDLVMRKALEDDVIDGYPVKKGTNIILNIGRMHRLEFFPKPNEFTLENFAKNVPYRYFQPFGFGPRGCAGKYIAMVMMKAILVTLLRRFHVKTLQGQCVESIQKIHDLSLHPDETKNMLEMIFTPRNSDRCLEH
Chain of Aryl hydrocarbon receptor (Homo sapiens) (P35869 whole entry, looked up): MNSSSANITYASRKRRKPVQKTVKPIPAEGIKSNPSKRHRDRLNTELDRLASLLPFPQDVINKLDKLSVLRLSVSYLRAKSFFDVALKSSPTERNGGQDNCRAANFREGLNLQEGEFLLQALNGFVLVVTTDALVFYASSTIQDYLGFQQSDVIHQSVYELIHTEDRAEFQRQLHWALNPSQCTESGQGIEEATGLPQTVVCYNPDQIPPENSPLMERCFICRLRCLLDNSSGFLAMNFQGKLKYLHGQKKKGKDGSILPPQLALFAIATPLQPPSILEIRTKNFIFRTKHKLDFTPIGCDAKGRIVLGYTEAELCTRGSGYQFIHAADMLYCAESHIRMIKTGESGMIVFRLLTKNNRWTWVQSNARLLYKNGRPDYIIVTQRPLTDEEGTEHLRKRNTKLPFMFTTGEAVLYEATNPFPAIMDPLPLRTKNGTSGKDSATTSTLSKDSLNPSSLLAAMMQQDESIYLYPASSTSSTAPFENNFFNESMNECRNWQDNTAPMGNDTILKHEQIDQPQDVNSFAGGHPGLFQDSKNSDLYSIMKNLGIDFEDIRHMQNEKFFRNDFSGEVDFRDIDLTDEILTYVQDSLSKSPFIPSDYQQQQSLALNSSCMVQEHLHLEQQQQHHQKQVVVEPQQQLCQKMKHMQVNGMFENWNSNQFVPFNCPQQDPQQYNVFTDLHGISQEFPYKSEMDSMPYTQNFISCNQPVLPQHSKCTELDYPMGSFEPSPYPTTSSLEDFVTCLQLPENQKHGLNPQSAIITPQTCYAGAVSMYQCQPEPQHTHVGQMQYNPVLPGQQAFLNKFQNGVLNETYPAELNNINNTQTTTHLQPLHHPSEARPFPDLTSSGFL
Chain of Peroxisome proliferator-activated receptor gamma (Homo sapiens) (P37231 whole entry, looked up): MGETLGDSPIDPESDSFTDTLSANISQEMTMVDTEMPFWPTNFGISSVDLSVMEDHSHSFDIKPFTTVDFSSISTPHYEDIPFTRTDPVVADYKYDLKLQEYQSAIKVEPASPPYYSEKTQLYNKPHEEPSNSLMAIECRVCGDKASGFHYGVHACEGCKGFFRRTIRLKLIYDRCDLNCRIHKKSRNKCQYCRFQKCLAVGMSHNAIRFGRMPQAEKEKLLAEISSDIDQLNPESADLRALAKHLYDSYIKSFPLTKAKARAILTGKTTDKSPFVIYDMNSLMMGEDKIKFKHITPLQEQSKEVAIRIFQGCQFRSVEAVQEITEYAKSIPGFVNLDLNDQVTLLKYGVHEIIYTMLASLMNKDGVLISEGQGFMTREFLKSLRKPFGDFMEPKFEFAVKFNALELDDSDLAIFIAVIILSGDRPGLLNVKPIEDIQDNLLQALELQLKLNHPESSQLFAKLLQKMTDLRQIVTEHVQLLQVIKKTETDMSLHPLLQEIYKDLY

COC(=O)c1ccc(C(=O)O)cc1
inactive: [1] | [2] | [3]

COCC(O)CO (stereo not drawn)
inactive: [1] | [2] | [3]

CN1CC[C@@]23CCCC[C@@H]2[C@@H]1Cc1ccc(O)cc13
not listed: [1] | [2] | [3]
inactive: all other assays above
